The whole screen tested about 69,000 compounds, of which about 50 (0.07%) showed an effect of 50% or more. The list comes from a sample in which strong results are over-represented; it also holds similar structures and randomly drawn compounds.
Target: Lysine--tRNA ligase (Plasmodium falciparum (isolate 3D7)) (UniProt Q8IDJ8)
Experiment: Pf-KRS-1 (Lysyl-RNA Synthetase-1, KRS-1, cytosolic KRS) from Plasmodium falciparum. Inhibitor assay, 384 well plate, luminescence read.
Format: functional
Parameters: scale not given: in the data most compounds retested in dose-response had high values
Conditions: 30 µM

Lysine--tRNA ligase (Plasmodium falciparum (isolate 3D7)), sequence (Q8IDJ8 1-583): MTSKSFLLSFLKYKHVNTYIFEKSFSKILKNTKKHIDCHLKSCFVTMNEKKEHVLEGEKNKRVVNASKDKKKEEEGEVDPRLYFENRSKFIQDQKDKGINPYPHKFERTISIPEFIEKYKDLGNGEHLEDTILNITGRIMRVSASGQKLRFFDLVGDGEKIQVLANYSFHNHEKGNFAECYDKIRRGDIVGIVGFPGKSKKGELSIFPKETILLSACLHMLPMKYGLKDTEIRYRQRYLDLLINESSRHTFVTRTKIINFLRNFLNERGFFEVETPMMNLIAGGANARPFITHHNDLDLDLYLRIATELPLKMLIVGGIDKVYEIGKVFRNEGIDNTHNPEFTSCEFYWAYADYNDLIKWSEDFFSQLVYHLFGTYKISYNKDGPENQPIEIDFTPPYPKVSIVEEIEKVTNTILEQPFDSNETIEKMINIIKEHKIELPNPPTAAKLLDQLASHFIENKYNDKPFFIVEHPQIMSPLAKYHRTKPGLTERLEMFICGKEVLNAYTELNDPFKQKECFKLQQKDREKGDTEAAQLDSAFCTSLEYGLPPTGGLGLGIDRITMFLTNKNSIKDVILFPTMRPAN

| Compound | Percent Effect [%] |
| --- | --- |
| COc1cccc(-c2n[nH]c3c2CN(C(=O)c2cccc(=O)[nH]2)CC3)c1 | 55.1 |
| O=C(N1CCCO1)[C@@]12CCO[C@@H]1CCN(Cc1ccccc1)C2 | 4.7 |
| O=C(NC1CCCC1)[C@H]1CC[C@@H]2[C@@H](CCN2c2ncc(F)cn2)O1 | -0.28 |
| COCC(=O)N1C[C@@H](OCc2ccncc2)[C@@H]2OCCC[C@@H]21 | 0.763 |
| Nc1nc2c(s1)C(c1c(F)cccc1Cl)CC(=O)N2 (stereo unspecified) | 41.6 |
| CC(C)Oc1ccccc1C1CC(=O)Nc2c1cnn2C (stereo unspecified) | 1.57 |
| CN1C(=O)CO[C@H]2CCN(C(=O)Cc3ccc4c(c3)CCCC4)CC[C@@H]21 | 0.27 |
| Cn1nc2c(cc1=O)CN(CC1CCCCO1)CC2 (stereo unspecified) | 50.5 |
| CCCN(CCc1cccc(F)c1)c1ccc2nnnn2n1 | 10.9 |
| Cc1cccc(CN2C[C@@H]3OCCN(S(=O)(=O)N(C)C)[C@@H]3C2)c1 | 2.13 |
| Cc1ccc(S(=O)(=O)N2C[C@@H]3C[C@@H](NC(=O)C(C)(C)C)[C@@H]3C2)cc1 | 6.48 |
| Cc1c(Cl)cccc1S(=O)(=O)N1C[C@@H]2CC[C@H](C1)N(C)C2=O | 3.71 |
| CCOc1cccc(C2CC(=O)NCc3nc(N4CCCC4)sc32)c1 (stereo unspecified) | 1.45 |
| O=C1CC(c2ccccc2Br)c2sc(N3CCOCC3)nc2N1 (stereo unspecified) | 60.1 |
| Cn1ccnc1NC[C@@H]1CCC[C@@H]2CN(CC3CC3)C[C@@H]21 | 9.69 |
| Cc1ncsc1CN1C[C@H]2OCC[C@H]2[C@H](C(=O)NCC2CC2)C1 | 0.98 |
| CCOCC1CN(Cc2ccc(OC)cc2)Cc2nn(CC3CC3)cc21 (stereo unspecified) | 60.3 |
| CNC(=O)N1CC[C@H]2N(C)CC[C@@]2(C(=O)N2CCOCC2)CC1 | 5.59 |
| COCCN1CCC(CNC(=O)c2c[nH]c(=O)c(Cl)c2)CC1 | 2.11 |
| Cn1cc(NC(=O)NCc2ccsc2)ccc1=O | 73.2 |
| COCCN1C[C@H]2CCC[C@@H](CNc3ncccn3)[C@H]2C1 | 5 |
| Cc1noc(C)c1CN1CC[C@H]2C[C@H](c3nccs3)O[C@@H]2C1 | -0.715 |
| CC(C)n1nc2c(cc1=O)CN(CC1CCCCO1)CC2 (stereo unspecified) | 11.8 |

| Compound | Percent Effect [%] |
| --- | --- |
| CCCn1cc(NC(=O)c2ccc(S(=O)(=O)CC)cc2)ccc1=O | 78.9 |
| CNC(=O)[C@@H]1C[C@H]2CN(Cc3csc(C)n3)C[C@H]2N1C(C)C | 4.1 |
| Cc1noc(C)c1CN1CCO[C@H]2CN(CC3CC3)C[C@H]21 | 2.54 |
| Cn1cc(NC(=O)CCc2ccsc2)ccc1=O | 7.87 |
| O=C(c1cocn1)N1C[C@H]2CCC[C@@]2(COCc2cccnc2)C1 | 2.44 |
| CCn1nc2c(cc1=O)CN(CC1CCCCO1)CC2 (stereo unspecified) | -3.92 |
| Cc1cc(=O)n(C)cc1NC(=O)Cc1ccc(C(F)(F)F)cc1 | 1.6 |
| O=c1[nH]c2c(c(=O)n1C1CCCCC1)CCC2NCc1ccccc1 (stereo unspecified) | 11.2 |
| O=c1c(CN2CC3CCCN3C[C@@H]2CCO)coc2ccc(Cl)cc12 (stereo partly specified) | 0.683 |
| CCCN(C(=O)c1cccnc1)c1nc2c(s1)CCc1c-2cnn1C | 44 |
| Cc1noc([C@H]2CC[C@@H]3[C@@H](CCN3S(C)(=O)=O)O2)n1 | 4.83 |
| Cc1ccoc1C(=O)N1CC[C@H]2OCC[C@@]2(COCc2ccncc2)C1 | 6.75 |
| O=S1(=O)C[C@@H]2[C@H](C1)N(Cc1ccoc1)CCN2Cc1ccncc1 | 8.97 |
| COCCN1C(=O)[C@H]2CC[C@@H]1CN(S(=O)(=O)c1ccc(OC)cc1)C2 | 5.86 |
| CC(NC(=O)C1=NN(C)C(=O)CC1)c1ccc(Cl)cc1Cl (stereo unspecified) | 57.8 |
| CC(C)CN1Cc2nc(N3CCCC3)ncc2C1=O | 6.16 |
| COC[C@@]12CC[C@@H](N3CCOCC3)C[C@H]1CCN(c1nc(CO)cs1)C2 | 10.3 |
| CCCN(C(=O)c1ccccn1)c1nc2c(s1)CCc1c-2cnn1C | 50.4 |
| CC(C)c1ncc2c(n1)CN(CC1CCCCO1)CC2 (stereo unspecified) | 2.58 |
| CNc1nc2c(s1)C(c1c(Cl)cccc1Cl)CC(=O)N2 (stereo unspecified) | 35.2 |
| CCC(Cn1ccc2[nH]c(=O)c(C#N)cc2c1=O)OC (stereo unspecified) | 34.1 |
| Cc1cc(=O)n(C)cc1NC(=O)Cc1cccc(F)c1 | 19.8 |
| COCCn1cc(NC(=O)NC(C)CCc2ccccc2)ccc1=O (stereo unspecified) | 64.7 |

| Compound | Percent Effect [%] |
| --- | --- |
| Cn1ncc2c1NC(=O)CC2c1ccc(Cl)cc1Cl (stereo unspecified) | 9.51 |
| Cn1ncc2c1NC(=O)CC2c1ccccc1Cl (stereo unspecified) | 6.28 |
| Cc1cccc(C(=O)N2CC[C@H]3C[C@@H](C)O[C@@H]3C2)n1 | 1.1 |
| O=c1[nH]nc(-c2cccs2)c2sc(N3CCOCC3)nc12 | 7.56 |
| CN1CCC(N2Cc3nc(N)ncc3C2=O)CC1 | 2.22 |
| O=C([C@@H]1CCO[C@@H]2CCN(Cc3ccc(F)cc3)C[C@H]21)N1CCCCO1 | 4.98 |
| CCCN1CCN(C(=O)c2cccc3cccnc23)[C@H]2CS(=O)(=O)C[C@H]21 | -0.361 |
| COc1ccccc1C1CC(=O)Nc2nc(N3CCCCC3)sc21 (stereo unspecified) | 84.3 |
| OC1CN(c2nc3c(C(F)(F)F)cccc3s2)C1 | -2.21 |
| COCCN1CCO[C@@H]2CN(Cc3ccc(C)o3)C[C@@H]2C1 | 3.96 |
| CCO[C@@H]1CC[C@H]2[C@H]1OCCN2Cc1ccoc1 | 2.1 |
| Cc1cccc(CN2C[C@H](NS(C)(=O)=O)[C@@H]3OCCC[C@@H]32)n1 | 0.332 |
| Cn1cc(C(C)(O)CNc2ccc(Cl)c(C#N)n2)cn1 (stereo unspecified) | 18.4 |
| O=C(N1CCCO1)[C@@]12CCO[C@@H]1CCN(Cc1cccnc1)C2 | 0.613 |
| CC(C)(C)n1ncc2c1NC(=O)CC2c1c(F)cccc1F (stereo unspecified) | 5.99 |
| O=C(c1c[nH]nn1)N1CCCC1C1CCCCC1 (stereo unspecified) | 85.6 |
| COc1cccc(CN2C[C@H]3CCNCC[C@H]3S2(=O)=O)c1 | -2.39 |
| Cc1ncc2c(n1)CN(CC1CCCCO1)CC2 (stereo unspecified) | 76.2 |
| CC(=O)N1CCO[C@@H]2CN(S(=O)(=O)C3CC3)CC[C@@H]2C1 | 2.76 |
| COc1ccc(OC)c(C2CCN(CC(C)(C)N3CCOCC3)C2)c1 (stereo unspecified) | 1.11 |
| COCC(=O)N1CC[C@H]2[C@H]1CCN2CC(C)C | 7.19 |
| CC(C)CS(=O)(=O)N1C[C@H]2C[C@H](C(=O)Nc3cccnc3)[C@@H](C1)O2 | -0.957 |
| O=C(CC1CCCC1)N1C[C@@H]2CCN(c3cccnc3)C[C@@H]2C1 | 1.75 |

| Compound | Percent Effect [%] |
| --- | --- |
| CC(C)=CCN1C(=O)[C@H]2CC[C@@H]1CN(C(=O)CCc1n[nH]c(C)c1C)C2 | -4.7 |
| COCCN1C[C@H]2CN(Cc3cccc(OC)c3)CCN2C1=O | 8.64 |
| CO[C@H]1CC[C@H]2[C@H]1OCCN2C(=O)CC1=CCCCC1 | 18.1 |
| COCC(=O)N1C[C@H]2CCC[C@@]2(COC)C1 | 3.43 |
| COCC(=O)N1CCN(S(=O)(=O)c2ccccc2)[C@H]2CS(=O)(=O)C[C@H]21 | 2.66 |
| Cn1cc(NC(=O)N2CCCC2c2cccnc2)ccc1=O (stereo unspecified) | 4.14 |
| CNc1nc2c(s1)C(c1ccc(Cl)cc1Cl)CC(=O)N2 (stereo unspecified) | 47.4 |
| COc1cccc(CNc2nc(N3CCOCC3)ns2)c1OC | -2.52 |
| O=C(c1cscn1)N1CC[C@@H]2[C@@H]1CCN2C1CCOCC1 | 1.62 |
| CCC(=O)N1CCN(C(=O)c2ccc(COC)o2)[C@H]2CS(=O)(=O)C[C@H]21 | 1.62 |
| COc1ccc(C2CC(=O)Nc3nc(N4CCOCC4)sc32)cc1 (stereo unspecified) | 82.2 |
| Cc1noc(C)c1CN1CC[C@H]2[C@H]1CCN2CC1CCOCC1 | 59 |
| O=C1C[C@H]2[C@@H](CCN2C(=O)Cc2cccs2)N1Cc1ccncc1 | 3.5 |
| Cc1ccsc1C1CC(=O)Nc2c1cnn2C(C)C (stereo unspecified) | 3.08 |
| O=c1[nH]c2c(c(=O)n1C1CCCCC1)CCC2Nc1ccccc1 (stereo unspecified) | 24.4 |
| COc1cccc(C2SCC(=O)Nc3n[nH]cc32)c1OC(C)C (stereo unspecified) | 1.84 |
| COc1ccccc1C1CC(=O)Nc2c1c(=O)[nH]n2C1CCCC1 (stereo unspecified) | 5.39 |
| N#Cc1cc2c(=O)n(CC(O)C(F)(F)F)ccc2[nH]c1=O (stereo unspecified) | 27.3 |
| Cn1cccc1C(=O)N1C[C@H](OCC2CCOCC2)[C@H]2COC[C@H]21 | 3.49 |
| COc1cccc(C2CC(=O)Nc3nc(N4CCOCC4)sc32)c1OC (stereo unspecified) | 77.8 |
| CCCN1CCN(C(=O)c2cc3ccccc3cn2)[C@H]2CS(=O)(=O)C[C@H]21 | 4.93 |
| O=C([C@H]1COC[C@H]2CN(c3ccncn3)C[C@H]21)N1CCCC1 | -3.71 |
| CC(C)SCCn1ccc2[nH]c(=O)c(C#N)cc2c1=O | 48.5 |

| Compound | Percent Effect [%] |
| --- | --- |
| CCCN(C(=O)c1ccncc1)c1nc2c(s1)CCc1c-2cnn1C | 16.2 |
| O=c1[nH]c2c(c(=O)n1C1CCCCC1)CCC2Nc1ccccc1Cl (stereo unspecified) | 61.5 |
| COc1cccc(-c2n[nH]c3c2CN(C(=O)c2ccncc2)CC3)c1 | 0.631 |
| CC(CCc1ccccc1)NC(=O)Nc1cnn(CC(N)=O)c1 (stereo unspecified) | 2.54 |
| CC(C)CN1Cc2nc(N)ncc2C1=O | 91.2 |
| CCCN(C(=O)c1cnccn1)c1nc2c(s1)CCc1c-2cnn1C | 10.8 |
| CCn1ncnc1C1CC(=O)NCc2nc(N3CCCC3)sc21 (stereo unspecified) | 2.27 |
| CNc1nc2c(s1)C(c1ccccc1Cl)CC(=O)N2 (stereo unspecified) | 84.5 |
| Cc1ncsc1CN1C[C@H](C(=O)N2CCCO2)[C@@H]2CCO[C@@H]2C1 | 0.217 |
| COc1cccc(C2CC(=O)Nc3nc(N4CCCCC4)sc32)c1OC (stereo unspecified) | 84.4 |
| Cc1cc(=O)n(C)cc1NC(=O)Cc1cc(F)ccc1F | 69.1 |
| CC(C)C1CCCN1C(=O)Nc1ccc(=O)n(C)c1 (stereo unspecified) | 81 |
| CN(C(=O)c1ccccn1)c1nc2c(s1)CCc1c-2cnn1C | 0.965 |
| Cc1ccc(-c2noc(CN3CCc4nn(C)c(=O)cc4C3)n2)cc1 | 1.64 |
| O=C(NCc1ccoc1)Nc1ccc(CN2CCOC2=O)cc1 | 2.38 |
| COCCN1C(=O)CO[C@H]2CN(Cc3ccccc3Cl)C[C@@H]21 | 3.69 |
| Cc1cc(CN2CCc3cncnc3C2)no1 | 8.95 |
| Fc1cccc(CCN(c2ccc3nnnn3n2)C2CC2)c1 | 5.52 |
| CO[C@H]1CC[C@H]2[C@H]1OCCN2Cc1ccc(F)c(F)c1 | -6.11 |

Reference: ChEMBL document CHEMBL3988442, “University of Dundee, Small-Polar-MMV Screening Library” (2021)
